CHO-K1 Ca antag = nonselective inhibitor or artifact in parental CHO-K1 cells | ATP-induced calcium, Fluo-8 fluorescence | inhibition, % at 3 µM | 0.6% of 360,000 active;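 active = inhibition above a per-plate cutoff, the plate's mean sample inhibition plus 3 SD, cut at about 24% in these data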;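 note: 0% = DMSO plus EC80 ATP and 100% = DMSO alone without ATP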
CHRM1 antagonist = blocks human M1 muscarinic receptor; CHO-K1 hM1, Fluo-8 calcium fluorescence, ACh EC80 antagonist; 1.3% of 360,000 active; AID 588852; P11229; inhibition, % at 3 µM;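 active = percent inhibition above its own plate's cutoff, namely the mean of that plate's compound wells plus 3 SD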;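 note: peak over basal fluorescence ratio during 140 s after agonist addition; 0% = ACh EC80 plus DMSO and 100% = DMSO alone without agonist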
Target sequence (P11229 whole entry, looked up): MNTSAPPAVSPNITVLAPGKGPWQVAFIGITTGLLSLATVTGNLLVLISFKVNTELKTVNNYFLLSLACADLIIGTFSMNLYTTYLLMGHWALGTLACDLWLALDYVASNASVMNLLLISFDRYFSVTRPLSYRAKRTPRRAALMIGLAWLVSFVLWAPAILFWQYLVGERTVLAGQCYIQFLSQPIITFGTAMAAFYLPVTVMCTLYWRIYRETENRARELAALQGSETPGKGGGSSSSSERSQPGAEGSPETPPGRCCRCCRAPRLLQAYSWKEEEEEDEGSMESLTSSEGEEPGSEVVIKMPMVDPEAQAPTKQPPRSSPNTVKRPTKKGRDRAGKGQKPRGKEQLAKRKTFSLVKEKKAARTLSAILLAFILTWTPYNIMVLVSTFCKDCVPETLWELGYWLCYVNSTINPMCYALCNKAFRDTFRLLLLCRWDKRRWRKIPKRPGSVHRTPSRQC
CHRM1 agonist = human M1 muscarinic receptor agonism. 0.33% of 360,000 active. P11229. CHO-K1 hM1, Fluo-8 calcium fluorescence, agonist mode; 0% DMSO, 100% acetylcholine EC100. activation, % at 3 µM. AID 588814;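 active = activation above the run's mean compound activation plus 3 SD, cut at about 16% in these data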;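 note: peak over basal fluorescence ratio within a 140 s kinetic read after compound addition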
CHO-K1 Ca ag = nonselective activator or artifact in parental CHO-K1 cells; Fluo-8 calcium fluorescence; scaled to maximal ATP response, vehicle zero; activation, % at 3 µM; 0.48% of 360,000 active; in the data active = activation above about 15%;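 note: untransfected CHO-K1 host cells lacking M1 receptor as counterscreen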
M1 PAM = potentiates human M1 receptor response to acetylcholine | activation, % at 3 µM | 0.088% of 360,000 active | CHO-K1 hM1, Fluo-8 calcium fluorescence, ACh EC20; 0% = ACh EC20, 100% = maximal ACh | AID 588819 | P11229; in the data active = activation above about 19%, passing the limit was not always enough
CHO-K1 Ca PAM = nonselective activator or artifact in parental CHO-K1 calcium assay; ATP EC20, Fluo-8 calcium fluorescence; 0% at ATP EC20, 100% at ATP max; activation, % at 3 µM; 0.02% of 360,000 active;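 active = activation above the run cutoff, the mean activation of all test compounds plus 3 SD, cut at about 40% in these data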;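 note: peak over basal fluorescence ratio in a 140 s read after ATP addition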
* marks the source's active call; other numbers are inactive results; . = no result given. Compounds with a hit are over-represented: about 2.4% of the library has one in this group of screens.

SMILES	CHO-K1 Ca antag	CHRM1 antagonist	CHRM1 agonist	CHO-K1 Ca ag	M1 PAM	CHO-K1 Ca PAM
O=S1c2ccccc2Sc2ccccc21	1	-18	-1	0	13	15
Cc1c(Cl)ccc(S(=O)(=O)N2CCN(C)CC2)c1Cl	-2	-26	-4	1	24	5
CCOC(=O)N1CCC(NC(=O)C2CCCN(Cc3nc(-c4ccc(CC)cc4)oc3C)C2)CC1 (stereo not drawn)	24*	11	-2	7	-9	1
CC(=O)N1CCc2cc(Br)cc(S(=O)(=O)N3CCN(C(=O)c4ccco4)CC3)c21	24*	18	-2	1	-10	-7
O=C(Cc1nc(-c2ccc([N+](=O)[O-])cc2)cs1)Nc1ccccc1	-7	-4	18*	8	7	19
COC(=O)[C@@H](Cc1ccccc1)NC(=O)NCCc1ccc(OC)c(OC)c1	-2	-16	0	2	12	0
CC(C)C(NC(=O)c1ccccc1F)C(=O)NCc1ccc(F)cc1 (stereo not drawn)	-19	-9	-10	1	9	-6
Nc1nc(NCCCN2CCOCC2)nc(NCc2ccccc2)c1[N+](=O)[O-]	-1	66*	-6	2	-27	17
CCOC(=O)N1CCC(NC(=O)c2ccccc2C(=O)O)CC1	12	11	-3	0	-5	-20
O=C(CSc1nnc(COc2ccccc2F)n1-c1ccccc1)NC1CCS(=O)(=O)C1 (stereo not drawn)	28*	2	-5	0	-7	-13
O=C(NCc1cccs1)c1ccc(Cl)c(S(=O)(=O)N2CCOCC2)c1	-9	-10	-2	2	7	11
COc1ccc2[nH]c3c(c2c1)CCN1C(=O)C(CC(=O)NCCCn2ccnc2)C[C@H](C(=O)N2CCOCC2)[C@@]31C (stereo partly drawn)	3	-5	-2	0	7	-12
CS(=O)(=O)N1CCN(C(=O)C2c3ccccc3Oc3ccccc32)CC1	6	47*	-9	0	-22	-7
COc1ccccc1C(=O)NC(=O)COC(=O)c1ncc(Cl)c(Cl)c1Cl	-5	-23	11	1	8	1
O=C(CCCCl)N1CCc2[nH]c3ccccc3c2C1	-4	-17	24*	1	-2	-12
O=C1N[C@@H](c2ccccc2)COC(=O)[C@H](Cc2ccc(F)cc2)C/C=C\C[C@H]1CC(=O)N(CCO)Cc1ccccc1	-9	0	-1	0	3	12
COc1ccc(S(=O)(=O)N2CCOCC2)cc1NC(=O)CCCOc1ccc(Cl)cc1C	-12	-2	-3	1	2	-1
CC(C)(O)C#Cc1ccc(CN2CCN(C3CCCCC3)C(CCO)C2)cc1 (stereo not drawn)	10	25*	-11	4	-27	-3
CCOC(=O)CCCCCC(=O)Nc1ccc2c(c1)C(=O)N([C@@H](C)CO)C[C@H](C)[C@H](CN(C)C(=O)c1ccccc1)OCCCC[C@H](C)O2	9	-2	-2	6	3	2
O=C(Nc1ccncc1)c1ccc(Cl)c(S(=O)(=O)N2CCCCC2)c1	-1	-2	3	9	-9	0
COc1ccc(OC)c(S(=O)(=O)NCC(c2ccco2)N2CCc3ccccc32)c1 (stereo not drawn)	-18	-24	2	0	24*	5
C#CCOc1ccc(/C=C2/C(=O)N(c3cccc(C(=O)O)c3)N=C2C)cc1OC	26*	-7	1	-1	9	-19
c1ccc(COc2ccc(CNCc3cccs3)cc2)cc1	-7	41*	-5	12	-23	22
Brc1ccc(Br)c2cnccc12	-12	-17	-3	0	6	11
CC1CCCN(CCC(=O)Nc2ccc3c(c2)CCC3)C1 (stereo not drawn)	-9	33*	-7	0	-20	15
SMILES	CHO-K1 Ca antag	CHRM1 antagonist	CHRM1 agonist	CHO-K1 Ca ag	M1 PAM	CHO-K1 Ca PAM
CCOC(=O)C1=C[C@@H](CC)N(S(=O)(=O)c2ccc(C)cc2)[C@H]1c1ccccc1	11	24	-6	0	-16	7
O=C(Nc1ccccc1[N+](=O)[O-])C1COc2ccccc2O1 (stereo not drawn)	7	14	-9	0	-15	-20
COC(=O)c1cc(Br)ccc1NC(=O)CSCc1c(C)noc1C	0	5	-2	1	1	16
CCc1nc(CN2CCCC(C(=O)c3ccc4c5c(cccc35)CC4)C2)c(C)[nH]1 (stereo not drawn)	25*	9	-10	0	-12	-9
CS(=O)CSc1nc2c(cc1C#N)CCCC2 (stereo not drawn)	-4	95*	-12	0	-36	-1
COc1ccccc1C(=O)NCC[N+](C)(C)C	-6	.	.	0	.	8
Cc1nc2c(OCc3ccc(F)cc3)cccn2c1N(C)C(=O)CCC1CCCC1	-12	43*	-8	3	-33	4
COc1ccc(C(CNC(=O)c2cc3c(s2)CCC(C)C3)N2CCCC2)cc1 (stereo not drawn)	-11	-1	-8	1	-5	22
O=c1nc2ccccc2c(NS(=O)(=O)c2ccccc2)n1-c1ccccc1	2	-7	-1	0	8	-3
COc1ccc(C2=NN(C(=O)CCC(=O)O)C(c3ccccc3)C2)cc1 (stereo not drawn)	-8	-5	-3	0	4	9
N#Cc1ccc(Cn2c(-c3ccc(F)cc3)noc2=O)cc1	-7	-13	5	1	5	15
C#CCN(C[C@@H](CC(C)C)NC(=O)OC(C)(C)C)S(=O)(=O)c1ccc(Br)cc1F	-15	-19	-1	0	7	18
O=C(CN1CCC(N2CCCCC2)CC1)N1CCCc2ccccc21	-1	4	-5	0	-1	3
CC1CCN(C(=O)c2ccc(CSc3nc4ccncc4n3Cc3ccc(F)cc3)cc2)CC1	4	38*	-12	1	-27	13
CC(=O)Nc1ccc(C(=O)COC(=O)C2CCCCC2)c(F)c1	-9	-3	4	4	4	2
CCCOc1ccc(C(=O)NNC(=S)NC(=O)c2ccccc2)cc1	42*	69*	115*	105*	-38	-39
O=C(CCCNC(=O)c1ccc(Cl)cc1)Nc1ncccc1O	11	-17	10	0	26*	-20
C[C@@H]1CN([C@H](C)CO)C(=O)CCCn2nncc2CO[C@H]1CN(C)Cc1ccc(Oc2ccccc2)cc1	-6	54*	-11	1	-32	15
CCOc1ccc(NC(=O)C2CC(=O)N(c3ccc4c(c3)OCCO4)C2)cc1OCC (stereo not drawn)	4	-12	-4	0	9	12
COc1ccc(CCNc2oc(Cc3cccc4ccccc34)nc2C#N)cc1OC	17	15	-3	1	-3	-5
CCOC(=O)COc1nc(-c2ccccc2)cc(-c2ccco2)c1C#N	0	40*	-5	1	-22	15
